# Assay outcomes from PubChem BioAssay.
# In the library only some 4% were active in any assay of this set; here they are far more common.
# Peg3 prom inh: Peg3 promoter activity inhibition; 360,000 tested, 1.7% active; HeLa PEG-Prom luciferase reporter, luminescence, overnight; AID 588405; inhibition, % at 20 µM;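 active = inhibition of at least 50% at 20 µM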
# HIF-2a inh: inhibitors of HIF-2a; 786-0 RCC cells HIF-2a reporter, luciferase luminescence, overnight; inhibition, % at 18.8 µM; 360,000 tested, 0.72% active;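 active = inhibition of the luminescence signal of 40% or more relative to plate controls, in a single-dose primary screen at 18.75 µM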
# TWEAK Fn14 block: TWEAK-Fn14 signaling inhibition; TWEAK-stimulated Fn14 reporter cells, luciferase luminescence, 8 h; inhibition, % at 10 µM; 360,000 tested, 2% active; in the data active = inhibition above about 50%
# TRPM1 prom inh: inhibitors of MITF-driven TRPM1 promoter in melanoma cells; SK-MEL-5 TRPM1 promoter luciferase, 24 h; inhibition, % at 12.5 µM; 330,000 tested, 0.83% active; AID 488899;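 active = mean inhibition across replicates of 60% or more, whatever share of single replicates reaches that level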
# EBV LMP1 NFkB: inhibitors of Epstein-Barr LMP1-induced NF-kappaB reporter; inhibition, % at 12.5 µM; 350,000 tested, 0.69% active; LMP1-induced NF-kappaB luciferase reporter cells, luminescence; AID 504558; in the data active = inhibition above about 41%;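 also: 0% = neutral control wells and 100% = reference inhibitor control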
# TROY signal inh: inhibitors of TROY-dependent NF-kB signaling. Q293 LMP1-TROYcd NF-kB luciferase reporter, 4 h. inhibition, % at 10 µM. 360,000 tested, 0.98% active. AID 1347056;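 active = compounds whose plate-normalised and pattern-corrected inhibition of the luciferase reporter signal at the single screening dose is 50% or more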
# Numbers without * were called inactive; / = no result shown.
SMILES,Peg3 prom inh,HIF-2a inh,TWEAK Fn14 block,TRPM1 prom inh,EBV LMP1 NFkB,TROY signal inh
Cc1onc(-c2ccccc2)c1NC(=O)OC(C)c1cccnc1 (stereo not given),1,6,87*,/,-2,-12
CC(C)(C)c1nn(-c2ccccc2)c2[nH]c(=O)c(CNCc3ccc4c(c3)OCO4)cc12,30,24,27,66*,5,-22
CN(C)c1ccc(C2/C(=C(/O)c3ccc(Br)cc3)C(=O)C(=O)N2C)cc1 (stereo not given),16,49*,10,9,7,1
CC(=O)NCCNc1nc2cc(-c3cccc(Cl)c3)sc2c(=O)n1C,-9,-14,15,/,/,19
CCCC(NS(=O)(=O)c1ccc(-c2ccc(=O)[nH]n2)s1)c1cccs1 (stereo not given),-19,-61,58*,-22,-13,35
COC(=O)c1cc(S(=O)(=O)NCC2CCN(CCc3cccs3)CC2)cn1C,12,20,21,-1,2,-36
COCCn1c(C)cc(C2=NNC(=Nc3ccc(Cl)cc3Cl)SC2)c1C,-3,7,8,13,15,-10
CCc1ccc(C(=O)COC(=O)c2n[nH]c3ccccc23)cc1,-144,-61,62*,-54,0,12
COc1ccc(N2Cc3ccccc3C2=O)cc1,-156,-141,38,-9,81*,7
CCS(=O)(=O)c1ccc(O)c(NC(=O)c2ccc(S(=O)(=O)N3CCCCCC3)cc2)c1,-15,14,-6,7,-5,-2
COc1cccc(C(=O)N2CCC(n3nccc3NC(=O)CCOc3ccccc3)CC2)c1,-46,-48,-6,-8,-2,-30
CC(C)c1nnc(NC(=O)CCc2ccccc2)s1,-131,-103,-5,-28,-2,-26
O=C(O)c1ccccc1C(=O)c1cccc2c(Br)cccc12,7,10,-7,-6,9,17
COc1ccc(/C=C2\SC(=S)N(CCC(=O)NC3=NCCS3)C2=O)cc1OC,-4,54*,47,7,21,6
COc1ccc2c(c1)c(CC(=O)NCc1cc([N+](=O)[O-])ccc1O)c(C)n2C(=O)c1ccc(Cl)cc1,33,5,43,10,-1,62*
CC(=O)Oc1ccc(C(=O)NCCc2ccccc2)cc1,-138,-34,60*,-34,-2,18
COc1ccc(N2C(=NC(=O)C3CC3)SC3CS(=O)(=O)CC32)cc1Cl (stereo not given),14,-2,-8,-1,-2,0
CC(=NNc1ccc2ccccc2n1)c1ccccc1O,37,43*,100*,/,-2,74*
CC(C)Cn1c(-c2cc([N+](=O)[O-])ccc2Cl)nc2c1c(=O)[nH]c(=O)n2Cc1ccccc1,2,24,-24,5,12,-3
COc1ccc(C2C(Oc3ccccc3)C(=O)N2c2cc(C)ccc2C)cc1OC (stereo not given),17,-5,-14,-1,1,-8
CC(C)=NOc1nc(N2CCOCC2)nc(N2CCOCC2)n1,16,19,1,/,/,4
Oc1ccc(N=Nc2n[nH]c(-c3ccccc3)n2)cc1,-131,-174,23,-47,32,-40
CC/C(=C(\c1ccc(O)cc1)c1ccc(OCCN(C)C)cc1)c1ccccc1,57*,18,14,9,3,-6
Nc1cccc2c1C(=O)N(CCOc1ccc(F)cc1)C2=O,-253,-204,-5,-72,-20,-36
Fc1ccc(-c2nnc(-n3nnc4ccccc43)c3ccccc23)cc1,-2,21,-9,-10,53*,5
SMILES,Peg3 prom inh,HIF-2a inh,TWEAK Fn14 block,TRPM1 prom inh,EBV LMP1 NFkB,TROY signal inh
COc1ccc(OCc2cc(C(=O)NCC(C)Oc3cccnc3)no2)c(Cl)c1 (stereo not given),-173,-165,-16,-29,-12,-30
COc1cc(C(=O)Oc2cccc(Nc3ncnc4ccccc34)c2)cc(OC)c1OC,62*,-47,99*,26,34,79*
NNC(=O)CSc1cccc2cccnc12,6,16,5,-1,-3,6
CC(=O)N1CC(C)Sc2ccc(S(=O)(=O)NCCc3cccc(C)c3)cc21 (stereo not given),10,17,2,11,-9,0
O=c1cc(Nc2ccc3c(c2)OCCO3)[nH]c(=O)n1-c1ccc(Br)cc1,-18,-20,44,3,7,31
CC1(C(=O)Nc2ccc3c(c2)OCO3)CCN1C(=O)CCc1cccs1 (stereo not given),1,7,-7,/,/,-18
COc1ccc(C2C(C#N)=C(C)NC3=C2C(=O)c2ccccc23)cc1 (stereo not given),20,23,-11,-3,4,-13
COC(=O)c1ccc(-n2c(C)cc(C(=O)COC(=O)C3=COCCO3)c2C)cc1,0,-1,-9,2,3,5
Cc1ccc(NC(=O)c2ccccc2NS(=O)(=O)c2ccc(F)cc2)cc1S(=O)(=O)N1CCCCC1,52*,11,72*,30,20,60*
CCCOc1ccccc1N/C(N)=N/c1nc(C)cc(C)n1,23,13,3,4,4,-3
CS(=O)(=O)N(CCCC(=O)N1CCCCCC1)c1cccc(Cl)c1,13,10,0,18,-3,12
O=C(O)CCC(=O)Nc1ccc(C(=O)OC2CCCCC2)cc1,9,52*,42,7,-2,-5
FC(F)(F)c1nc2nc(Cl)c(Cl)nc2[nH]1,-23,7,9,/,-1,4
O=c1cc(C(F)(F)F)nc(SCc2cccc3ccccc23)[nH]1,-14,-31,-28,5,-2,62*
CC(=O)Nc1ccc(-c2ccnc3c2CC(C)(C(=O)Nc2cccc(Oc4ccccc4)c2)O3)cc1 (stereo not given),8,26,12,/,/,22
CSc1nc(NCCN(C)C)c2sc3nc(-c4ccco4)c4c(c3c2n1)CCC4,106*,19,-15,-4,12,-12
CCn1c(SCC(=O)Nc2nc(-c3ccc(C)cc3)cs2)nnc1-c1ccccc1,-12,-39,31,5,5,41
O=C(COc1ccc(Cl)cc1Cl)Nc1ccccc1F,-149,-153,55*,-4,-38,-7
